# High-throughput results from PubChem BioAssay.
# A selection: hits, their analogues and other compounds. The true share with any hit is near 3.8%.
# Mtb FBA inh: inhibitors of M. tuberculosis fructose-bisphosphate aldolase. actives 2.3% (n = 360,000). purified M. tuberculosis FBA, fluorescence read-out. AID 588726. inhibition, % at 1 µM;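 further: 0% = vehicle and 100% = reference inhibitor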
# Target sequence (P9WQA3 whole entry, looked up): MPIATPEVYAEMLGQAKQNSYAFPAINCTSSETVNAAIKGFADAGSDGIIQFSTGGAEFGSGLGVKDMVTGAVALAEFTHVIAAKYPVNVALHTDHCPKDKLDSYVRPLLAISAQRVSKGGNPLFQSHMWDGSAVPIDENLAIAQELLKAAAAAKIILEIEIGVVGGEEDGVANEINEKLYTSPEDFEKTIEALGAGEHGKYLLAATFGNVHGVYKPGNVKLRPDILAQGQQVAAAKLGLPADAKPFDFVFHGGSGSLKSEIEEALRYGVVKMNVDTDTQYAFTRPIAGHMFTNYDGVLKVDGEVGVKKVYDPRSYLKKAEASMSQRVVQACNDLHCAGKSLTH
# Mtb hypoxia rep: reduces hypoxia-regulated biosensor signal in M. tuberculosis. fluorescence inhibition, % (concentration not given with the values). actives 0.1% (n = 300,000). M. tuberculosis hypoxia-regulated fluorescent reporter, fluorescence; in the data active means fluorescence inhibition mostly above about 23%, no sharp cut-off; inactive means mostly below about 17%
# Yp Topo-I inh: Y. pestis Topo-I inhibition via cleavage products; actives 0.064% (n = 360,000); Y. pestis Topo-I cleavage product accumulation, plate reader; activity, % at 10 µM; AID 504884; in the data active means activity above about 50%, passing the limit was not always enough
# PrP UTR inh: inhibition of PrP 5' UTR reporter expression. cell-based PrP 5' UTR mRNA reporter, plate reader. inhibition, % (test concentration not listed). actives 0.35% (n = 340,000). AID 488862; in the data active means inhibition above about 52%; further: 0 = median of the neutral control wells
# GDH-TPI counter-1: inhibits GDH-TPI coupling enzymes, artifact for Mtb FBA screen; inhibition, % at 4.8 µM; GDH-TPI coupled enzyme counterscreen, NADH absorbance; actives 1.2% (n = 360,000); in the data active means inhibition above about 30%;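 further: 0% = DMSO wells and 100% = wells lacking the enzyme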
# PrPC surface inh: inhibitors of human cell surface prion protein PrPC; actives 0.43% (n = 370,000); inhibition, % at 13.8 µM; P04156; TR-FRET read-out; in the data active means inhibition above about 24%; further: 0% = median of the test wells and 100% = reference compound wells
# Mtb FBA confirm: confirmation of M. tuberculosis fructose-bisphosphate aldolase inhibitors | shares compounds with Mtb FBA inh | purified M. tuberculosis FBA, fluorescence read-out | inhibition, % at 1 µM | actives 78% (n = 5,600) | AID 651616;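 further: 0% = vehicle wells and 100% = reference inhibitor wells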
# GDH-TPI counter-2: inhibits GDH-TPI coupling enzymes, flagging Mtb FBA hits | shares compounds with Mtb FBA inh | GDH-TPI coupled enzyme counterscreen, fluorescence | inhibition, % at 1 µM | actives 81% (n = 5,600) | AID 652141; in the data active means inhibition above about 10%
# * hit, by the source's call; x = not tested or not shown; + = active, no number. Unless noted, no stated cut-off is given here; in the data, active means inhibition above about 27%; inactive means the rest.
SMILES,Mtb FBA inh,Mtb hypoxia rep,Yp Topo-I inh,PrP UTR inh,GDH-TPI counter-1,PrPC surface inh,Mtb FBA confirm,GDH-TPI counter-2
c1csc(-c2nc3c4ccccc4c4ccccc4c3[nH]2)c1,58*,3,3,0,7,5,+,+
CCCN(CC(=O)Nc1ccc(Cl)cc1Cl)C(=O)/C=C/c1cc(OC)ccc1OC,28*,-1,31,-17,7,4,9,3
CN(C)S(=O)(=O)c1ccc(C(O)=C2C(=O)C(=O)N(Cc3cccnc3)C2c2ccco2)cc1 (stereo unspecified),x,8,x,x,x,x,x,x
O=C1CCN(Cc2ccccc2)CCN1C(CSc1ccccc1)c1ccccc1 (stereo unspecified),x,4,x,x,x,x,x,x
C=CCOC(=O)C1=CC(c2ccc(Br)cc2)CC(OCCCCO)O1 (stereo unspecified),x,9,x,x,x,x,x,x
COc1ccc(-c2cc3ccccc3oc2=O)cc1,60*,2,-4,-75,13,-18,+,+
O=[N+]([O-])c1cccc(C=NNC2CCS(=O)(=O)C2)c1 (stereo unspecified),x,1,x,x,x,x,x,x
CC1(C)Oc2ccc3ccc(=O)oc3c2CC1OC1OC(CO)C(O)C(O)C1O (stereo unspecified),x,9,x,x,x,x,x,x
C=CCCC(Cc1ccc(F)cc1)C(=O)OCC1CCCN1C(=O)C(CC=C)CC(=O)NC(CO)Cc1ccccc1 (stereo unspecified),x,6,x,x,x,x,x,x
CC#C[C@]1(O)CCC2C3CCC4=CC(=O)CCC4=C3C(c3ccc(N(C)C)cc3)C[C@@]21C (stereo partly specified),x,1,x,x,x,x,x,x
COC(=O)C1C(O)=C(C=NC2CCCCC2)C(=O)CC1(C)C (stereo unspecified),28*,x,-2,-23,-2,-1,147*,115*
COc1ccc(C=Nn2cncn2)cc1Cn1cc([N+](=O)[O-])cn1,x,10,x,x,x,x,x,x
O=C(CCS(=O)(=O)c1ccccc1)Nc1ccc2c(c1)C(=O)NC2=O,50*,x,-1,-33,1,-1,+,+
CCOC(=O)c1cnc2ccc(C)cn2c1=O,65*,-7,2,-24,9,-14,18,6
O=C(c1ccc(F)cc1)C1CCN(Cc2ccccc2F)CC1,-2,x,3,x,-1,-2,x,x
COc1ccc(CNC(=O)C2Cc3c(-c4ccc5c(c4)OCO5)ccnc3O2)cc1OC (stereo unspecified),31*,x,20,x,8,11,+,+
CC1(C)C=C(c2ccc(C(=O)O)s2)CC(C)(C)N1,1,7,-3,-11,-1,-2,x,x
COc1ccccc1NC(=O)c1cc2ccc(O)cc2oc1=NO,x,9,x,x,x,x,x,x
CC(C(=O)Nc1ccc(Cl)cc1)N(C)Cc1cccs1 (stereo unspecified),2,16,17,-2,-1,4,x,x
Cc1ccc2cc3cc(C(=O)NCc4ccco4)oc3nc2c1,46*,x,20,-29,34*,1,8,-5
COc1cc(COc2ccc3c(C)c(CCC(=O)O)c(=O)oc3c2)cc(OC)c1OC,19,6,0,-24,14,-2,x,x
Nc1ccccc1C(=O)OCC(=O)N1CCc2ccccc21,35*,x,-6,-91,1,4,59*,43*
O=C(NCCc1ccccc1)C1Cc2c(-c3ccc4c(c3)OCO4)ccnc2O1 (stereo unspecified),47*,x,23,x,-4,9,29*,36*
CCc1ccc(N=C2NC(=O)/C(=C/c3ccc(OCC(=O)O)c(OC)c3)S2)cc1,-1,9,1,-19,19,4,x,x
COc1ccccc1Oc1coc2c(CN3CCOCC3)c(O)ccc2c1=O,80*,0,-1,-18,8,-14,+,156*
SMILES,Mtb FBA inh,Mtb hypoxia rep,Yp Topo-I inh,PrP UTR inh,GDH-TPI counter-1,PrPC surface inh,Mtb FBA confirm,GDH-TPI counter-2
Cc1ccc(C=NNC(=O)Cn2nnc3ccccc32)o1,x,3,x,x,x,x,x,x
C#CCOCCOCCOCCNc1nc(N2CCN(C(=O)C(CCC(=O)O)n3cc(C(N)Cc4ccc(O)cc4)nn3)CC2)nc(N2CCN(C(=O)C(Cc3ccc(O)cc3)n3cc(C(N)CC(C)C)nn3)CC2)n1 (stereo unspecified),x,1,x,x,x,x,x,x
COc1cc(-c2nc(-c3ccccc3)c(-c3cccs3)[nH]2)cc(OC)c1OC,46*,1,3,-24,18,23,1,-5
COc1ccc(C=NNC(=O)CCC(=O)Nc2ccccc2)cc1OC,x,5,x,x,x,x,x,x
CCN1C(=O)C2C(c3ccc(SC4CCCCC4)cc3)N[C@@](CC(C)C)(C(=O)OC)C2C1=O (stereo partly specified),x,4,x,x,x,x,x,x
Cc1cc(OC(C)C(=O)NC2CC(C)(C)NC(C)(C)C2)c2c(C)c(C)c(=O)oc2c1 (stereo unspecified),71*,x,-1,x,13,-7,+,+
C=CCn1c(=N)c(C#N)cc2c(=O)n3ccccc3nc21,51*,-2,-6,-17,2,-32,128*,111*
O=C1OC(C(Cl)(Cl)Cl)Nc2ccccc21 (stereo unspecified),40*,x,x,x,x,-5,+,+
COCCCNC(=O)c1cn(CCOC)c(=O)c2c1c1ccccc1n2C,37*,3,3,-16,11,-3,90*,96*
O=C1C=CCC(C=Cc2ccccc2)O1 (stereo unspecified),x,19,x,x,x,x,x,x
CN1CCN(C(=O)C2=CC(C3CC3)CC(OCc3ccc(CO)cc3)O2)CC1 (stereo unspecified),x,22,x,x,x,x,x,x
COc1ccc2cc(-c3nc4ccccc4n3C)c(=O)oc2c1,59*,0,11,-87,39*,-16,198*,+
CCOC(=O)C1=C(c2ccccc2)OC(N)=C(C#N)C1c1ccncc1 (stereo unspecified),43*,3,5,-7,6,3,67*,66*
CC1(C)Oc2ccc3ccc(=O)oc3c2[C@@H](O)[C@@H]1O,59*,5,-1,-3,18,-2,38*,27*
CCOC(=O)CCc1c(C)nc2cc(-c3ccc(F)cc3)[nH]n2c1=O,20,x,-4,-39,11,7,x,x
Cc1ccc(S(=O)(=O)NN=Cc2cc([N+](=O)[O-])ccc2O)cc1[N+](=O)[O-],x,6,x,x,x,x,x,x
COc1ccc(C(=O)N(CN2CCCC2=O)c2ccc(C)cc2)cc1,1,15,4,-27,0,0,x,x
FC(F)(F)c1ccc2c(c1)NCC1CCCN21 (stereo unspecified),45*,4,-5,-14,24,-6,54*,50*
COC(=O)C(=NNc1ccccc1C(=O)OC)C(C)=NO,x,0,x,x,x,x,x,x
COCCN1C(=O)NC(c2ccccc2)C(C(=O)OC)C1C (stereo unspecified),x,20,x,x,x,x,x,x
O=C1NC(=O)c2cc(NC(=O)c3cccc4ccccc34)ccc21,10,-5,6,-30,-4,-1,x,x
CCCCCCCCN1C(CC(=O)OCC)c2cc(C(F)(F)F)ccc2S1(=O)=O (stereo unspecified),x,17,x,x,x,x,x,x
